Measurements published in PubChem BioAssay AID493214 (National Center for Advancing Translational Sciences (NCATS), 2011).
The source made the active and inactive calls. The call rests on the fitted dose curve; in most records, active means well fitted inhibition curve with a large enough effect; inactive means no such curve, though single readings can be large or run the other way.

What follows are compounds tested against 4'-phosphopantetheinyl transferase Sfp (Bacillus subtilis) (UniProt P39135) (assay: Inhibitos of Bacillus subtilis Sfp phosphopantetheinyl transferase (PPTase): Dry Powder Followup). Conditions: purified Sfp PPTase enzyme assay, dry powder retest; series mostly up to 114 µM.
4'-phosphopantetheinyl transferase Sfp (Bacillus subtilis), sequence (P39135 whole entry, looked up): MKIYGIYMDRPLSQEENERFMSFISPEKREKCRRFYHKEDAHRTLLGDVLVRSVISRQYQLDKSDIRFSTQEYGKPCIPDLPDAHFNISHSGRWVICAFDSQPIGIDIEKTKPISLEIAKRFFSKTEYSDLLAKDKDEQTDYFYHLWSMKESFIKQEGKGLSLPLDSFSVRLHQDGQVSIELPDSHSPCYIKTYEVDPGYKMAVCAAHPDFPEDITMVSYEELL
Source text: The covalent attachment of a phosphopantetheinyl (4'-PP) arm to a variety of synthases and other proteins is a key posttranslational protein modification. The 4'-PP is installed on the proteins post-translationally from coenzyme A (CoA) on a conserved serine residue by action of phosphopantetheinyl transferase (PPTase) enzymes. Phosphopantetheinylation is essential for synthase activity, and removal of the PPTase gene precludes natural product synthesis in microorganisms, or in the case of fatty acid biosynthesis, renders the organism unviable. PPTase enzymes belong to a distinct structural superfamily. Within bacteria, these enzymes are grouped into two classes based upon primary structure, the AcpS-Type and Sfp-Type PPTases.
Sfp-type PPTases, corresponding to an activator of surfactin production in Bacillus subtilis, are responsible for modifying type I polyketide and nonribosomal peptide synthases of prokaryotes. Sfp-type PPTases are responsible for the activation of a variety of pathogen-associated virulence factors. […]
In search of small molecule Sfp-PPTase inhibitors, a fluorescence quenching assay was developed for detection of Bacillus subtilis Sfp-PPTase enzymatic activity in a miniaturized high-throughput format. […]
Inhibition of Sfp-PPTase was detected by recording the fluorescence intensity change over a 30-minute reaction period at a 525 nm excitation and 598 nm emission. […]
Three uL of reagents, consisting of buffer (in columns 3 and 4 as negative control) and Sfp-PPTase (in columns 1, 2, 5 - 48) were dispensed into 1,536-well Greiner black solid bottom plate. […] The plate was then centrifuged at 1000 rpm for 15 seconds, and the fluorescence intensity recorded on a ViewLux High-throughput CCD imager (Perkin-Elmer) using standard BODIPY optics (525 nm excitation and 598 nm emission). The plate was then incubated for 30 minutes, and a second read on the ViewLux was performed. The fluorescence intensity difference over the 30-minute period was used to calculate the respective reaction rate for each well.
In the case of Clc1ccccc1-c1nn2c(-c3ccncc3)nnc2s1, the outcome is reported as “inactive”. For Cn1c(SCC(=O)c2cc3ccccc3o2)nnc1-c1ccccc1, the outcome was “inactive”. For O=c1[nH]c2ccccc2n2c(-c3ccccc3)nnc12, the outcome was “inactive”.
